# The entries come from a sample that favours the strongest signals as a whole.
# Legend:
# Assay in all cases: glycan array binding signal (z-score within array); higher = stronger binding
# Conditions in all cases: glycan notation: IUPAC condensed, linker removed
# [1] = target: GlcNAc(a1-4)Gal(b1-4)GlcNAc(b1-3)Gal(b1-4)Glc
# In short: (§1)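 Arrays were curated from the Consortium for Functional Glycomics database, 3228 in total, and kept only where the protein sequence was available. Binding is expressed as a within-array Z-score. This score was averaged across arrays of the same protein sequence at different concentrations or buffers and across linkers, and negative values can be read as non-binding.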
# [2] = target: GlcNAc(b1-2)Man(a1-3)[GlcNAc(b1-2)Man(a1-6)]Man(b1-4)GlcNAc(b1-4)[Fuc(a1-6)]GlcNAc
# In short: as §1
# [3] = target: GlcNAc(b1-2)[GlcNAc(b1-6)]Man(a1-6)[GlcNAc(b1-2)Man(a1-3)]Man(b1-4)GlcNAc(b1-4)[Fuc(a1-6)]GlcNAc
# In short: as §1
# [4] = target: GlcNAc(b1-3)Gal(b1-4)GlcNAc(b1-2)Man(a1-3)[GlcNAc(b1-3)Gal(b1-4)GlcNAc(b1-2)Man(a1-6)]Man(b1-4)GlcNAc(b1-4)[Fuc(a1-6)]GlcNAc
# In short: as §1
# [5] = target: GlcNAc(b1-3)Gal(b1-4)GlcNAc(b1-3)Gal(b1-4)GlcNAc
# In short: as §1
# [6] = target: GlcNAc(b1-3)Gal(b1-4)GlcNAc(b1-3)Gal(b1-4)GlcNAc(b1-3)Gal(b1-4)GlcNAc(b1-3)Gal(b1-4)GlcNAc(b1-2)Man(a1-3)[GlcNAc(b1-3)Gal(b1-4)GlcNAc(b1-3)Gal(b1-4)GlcNAc(b1-3)Gal(b1-4)GlcNAc(b1-3)Gal(b1-4)GlcNAc(b1-2)Man(a1-6)]Man(b1-4)GlcNAc(b1-4)[Fuc(a1-6)]GlcNAc
# In short: as §1
# GlcNAc(b1-3)GalNAc = target: GlcNAc(b1-3)GalNAc
# In short: as §1
# [7] = target: GlcNAc(b1-4)GlcNAc(b1-4)GlcNAc
# In short: as §1
# [8] = target: Kdn(a2-3)Gal(b1-4)[Fuc(a1-3)]GlcNAc
# In short: as §1
# [9] = target: Man(a1-2)Man(a1-3)[Man(a1-2)Man(a1-6)]Man(a1-6)[Man(a1-2)Man(a1-2)Man(a1-3)]Man
# In short: as §1
# [10] = target: Man(a1-2)Man(a1-3)[Man(a1-6)]Man(a1-6)[Man(a1-2)Man(a1-3)]Man(b1-4)GlcNAc(b1-4)GlcNAc
# In short: as §1
# [11] = target: Man(a1-3)[Man(a1-6)]Man(b1-4)GlcNAc(b1-4)[Fuc(a1-6)]GlcNAc
# In short: as §1
# [12] = target: Neu5Ac(a2-3)Gal(b1-4)GlcNAc(b1-2)Man(a1-3)[GlcNAc(b1-4)][Neu5Ac(a2-3)Gal(b1-4)GlcNAc(b1-2)Man(a1-6)]Man(b1-4)GlcNAc(b1-4)GlcNAc
# In short: as §1
# [13] = target: Neu5Ac(a2-3)Gal(b1-4)GlcNAc(b1-3)Gal(b1-4)GlcNAc(b1-3)Gal(b1-4)GlcNAc
# In short: as §1
# [14] = target: Neu5Ac(a2-3)Gal(b1-4)[Fuc(a1-3)]GlcNAc(b1-6)[Gal(b1-3)]GalNAc
# In short: as §1
# [15] = target: Neu5Ac(a2-3)[GalNAc(b1-4)]Gal(b1-4)Glc
# In short: as §1
# [16] = target: Neu5Ac(a2-3)[GalNAc(b1-4)]Gal(b1-4)GlcNAc(b1-3)GalNAc
# In short: as §1
# [17] = target: Neu5Ac(a2-6)Gal(b1-3)GlcNAc(b1-3)[Gal(b1-4)GlcNAc(b1-6)]Gal(b1-4)Glc
# In short: as §1
# [18] = target: Neu5Ac(a2-6)Gal(b1-4)GlcNAc
# In short: as §1
# [19] = target: Neu5Ac(a2-6)Gal(b1-4)GlcNAc(b1-2)Man(a1-3)[Gal(b1-4)GlcNAc(b1-2)Man(a1-6)]Man(b1-4)GlcNAc(b1-4)GlcNAc
# In short: as §1
# [20] = target: Neu5Ac(a2-6)Gal(b1-4)GlcNAc(b1-2)Man(a1-3)[Man(a1-6)]Man(b1-4)GlcNAc(b1-4)GlcNAc
# In short: as §1
# [21] = target: Neu5Ac(a2-6)Gal(b1-4)GlcNAc(b1-2)Man(a1-3)[Neu5Ac(a2-6)Gal(b1-4)GlcNAc(b1-2)Man(a1-6)]Man(b1-4)GlcNAc(b1-4)[Fuc(a1-6)]GlcNAc
# In short: as §1
# [22] = target: Neu5Ac(a2-6)Gal(b1-4)GlcNAc(b1-3)Gal(b1-4)GlcNAc(b1-3)GalNAc
# In short: as §1
# [23] = target: Neu5Ac(a2-8)Neu5Ac(a2-3)Gal(b1-4)GlcNAc
# In short: as §1
# [24] = target: Neu5Gc(a2-3)Gal(b1-3)[Fuc(a1-4)]GlcNAc
# In short: as §1
# [25] = target: Neu5Gc(a2-3)Gal(b1-4)GlcNAc
# In short: as §1
binder,measurement,setting,value
"LCA (Lens culinaris), P02870 (protein) MASLQTQMISFYLIFLSILLTTIFFFKVNSTETTSFSITKFSPDQKNLIFQGDGYTTKGKLTLTKAVKSTVGRALYSTPIHIWDRDTGNVANFVTSFTFVIDAPSSYNVADEFTFFIAPVDTKPQTGGGYLGVFNSKEYDKTSQTVAVEFDTFYNAAWDPSNKERHIGIDVNSIKSVNTKSWNLQNGERANVVIAFNAATNVLTVTLTYPNSLEEENVTSYTLNEVVPLKDVVPEWVRIGFSATTGAEFAAHEVHSWSFHSELGGTSSSKQAADA",glycan array binding signal (z-score),[1],-0.135
same,glycan array binding signal (z-score),[2],5.54
same,glycan array binding signal (z-score),[3],8.45
same,glycan array binding signal (z-score),[4],5.29
same,glycan array binding signal (z-score),[5],-0.199
same,glycan array binding signal (z-score),[6],3.94
same,glycan array binding signal (z-score),GlcNAc(b1-3)GalNAc,-0.209
same,glycan array binding signal (z-score),[7],-0.184
same,glycan array binding signal (z-score),[8],-0.228
same,glycan array binding signal (z-score),[9],1.19
same,glycan array binding signal (z-score),[10],2.09
same,glycan array binding signal (z-score),[11],6.07
same,glycan array binding signal (z-score),[12],-0.262
same,glycan array binding signal (z-score),[13],-0.228
same,glycan array binding signal (z-score),[14],-0.145
same,glycan array binding signal (z-score),[15],-0.235
same,glycan array binding signal (z-score),[16],0.102
same,glycan array binding signal (z-score),[17],-0.232
same,glycan array binding signal (z-score),[18],-0.202
same,glycan array binding signal (z-score),[19],-0.188
same,glycan array binding signal (z-score),[20],-0.239
same,glycan array binding signal (z-score),[21],4.04
same,glycan array binding signal (z-score),[22],-0.224
same,glycan array binding signal (z-score),[23],-0.237
same,glycan array binding signal (z-score),[24],-0.207
same,glycan array binding signal (z-score),[25],-0.219

# From the supplement of paper PMC8728848
